Test results as given in PubChem BioAssay (EPA / NIEHS).
Activity calls are given as the source filed them. The calls were made as follows: active = hit-call score of the fitted dose curve at least 0.9, where 1 is the maximum; inactive = score below 0.9.

Tests used:
[1] = biological target: CCAAT/enhancer-binding protein beta (Homo sapiens) (UniProt P17676); assay: ATG_C_EBP_CIS: Attagene CIS-FACTORIAL HepG2 Assay for human CCAAT/Enhancer Binding Protein (C/EBP) beta (AID 2282927); details: HepG2 Attagene cis-factorial transcription factor reporter; actives raise or lower the signal
Procedure, shortened: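 HepG2 transiently transfected with multiplexed reporter units under cis-regulatory promoters reporting endogenous C/EBPb activity. After 24 h exposure, reporter mRNA assayed by RT-PCR, fluorescent labelling, HpaI digestion and capillary electrophoresis; bidirectional fitting versus DMSO.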

[2] = ATG_CMV_CIS: Attagene CIS-FACTORIAL HepG2 Assay for human CMV (Internal Marker) (AID 2282928); details: HepG2 CMV promoter reporter, transcription factor profiling; actives raise or lower the signal;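 also: endpoint acts as a background internal control marker rather than a target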
Procedure, shortened: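 After transient transfection of HepG2 with reporter transcription units driven by cis-regulatory promoters, cells receive test chemical for 24 h. Labeled reporter amplicons, digested with HpaI, are sized and quantified by capillary electrophoresis against DMSO.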

[3] = ATG_DR4_LXR_CIS: Attagene CIS-FACTORIAL HepG2 Assay for human Liver X Receptor (LXR), DR4 submotif (AID 2282929); details: HepG2 Attagene DR4 cis-reporter, mRNA transcription; actives raise or lower the signal
Procedure, shortened: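 Readout: reporter transcript fluorescence after RT-PCR and capillary electrophoresis, fitted bidirectionally against DMSO controls. Human HepG2 liver cells carried transiently transfected multiplexed reporter constructs; endogenous transcription factor activity measured 24 h post-dosing.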

[4] = biological target: Aryl hydrocarbon receptor (Homo sapiens) (UniProt P35869); assay: ATG_Ahr_CIS: Attagene CIS-FACTORIAL HepG2 Assay for human Aryl Hydrocarbon Receptor (Ahr) (AID 2282930); details: HepG2 AhR cis-factorial reporter transcription; actives raise or lower the signal
Procedure, shortened: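 HepG2 cells transiently transfected with cis-element-driven multiplexed reporter units; endogenous AhR activity read as reporter mRNA 24 h after dosing, via RT-PCR, 6-FAM labelling, HpaI digestion and capillary electrophoresis. Bidirectional fit relative to DMSO.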

[5] = ATG_AP_1_CIS: Attagene CIS-FACTORIAL HepG2 Assay for human Activator Protein 1 (AP-1) (AID 2282931); details: HepG2 Attagene cis-factorial AP-1 reporter mRNA; actives raise or lower the signal
Procedure, shortened: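 Reporter transcripts were measured 24 h after dosing by RT-PCR and capillary electrophoresis of fluorescent fragments. Cells: HepG2 carrying transfected cis-regulated reporter constructs reading endogenous factor activity. Gain or loss fitted against DMSO.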

[6] = ATG_AP_2_CIS: Attagene CIS-FACTORIAL HepG2 Assay for human Activator Protein 2 (AP-2) (AID 2282932); details: HepG2 AP-2 cis-reporter, Attagene transcription factor profiling; actives raise or lower the signal
Procedure, shortened: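 HepG2 cells transiently transfected with cis-element reporter units and exposed for 24 h. Reporter mRNA measured by RT-PCR, FAM labelling, HpaI digestion and capillary electrophoresis. Changes in either direction fitted relative to DMSO.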

[7] = ATG_BRE_CIS: Attagene CIS-FACTORIAL HepG2 Assay for human Bone Morphogenetic Protein (BMP) Response Element (BRE) (AID 2282933); details: HepG2 BMP response element reporter, Attagene transcription factor profiling; actives raise or lower the signal
Procedure, shortened: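 Read-out: reporter mRNA induction quantified by RT-PCR and capillary electrophoresis after 24 h chemical exposure of transfected HepG2 cells. Endogenous factor activity on the BMP response element; gain or loss fitted against DMSO baseline.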

[8] = biological target: Transcription factor E2F1 (Homo sapiens) (UniProt Q01094); assay: ATG_E2F_CIS: Attagene CIS-FACTORIAL HepG2 Assay for human E2F Transcription Factor 1 (AID 2282935); details: HepG2 Attagene cis-reporter, E2F reporter RNA transcripts; actives raise or lower the signal
Procedure, shortened: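 Endogenous E2F1 activity read through cis-promoter reporter units transfected into HepG2. After 24 h compound treatment, reporter mRNA measured by RT-PCR, HpaI digestion and capillary electrophoresis. Bidirectional fit versus DMSO.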

[9] = ATG_E_Box_CIS: Attagene CIS-FACTORIAL HepG2 Assay for human Enhancer Box (E-box) (AID 2282936); details: HepG2 E-box cis-reporter transcription, actives raise or lower the signal
Procedure, shortened: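 HepG2 cells transiently transfected with multiplexed cis-element reporter units, dosed 24 h; reporter mRNA quantified by RT-PCR, 6-FAM labelling, HpaI digestion and capillary electrophoresis. E-box (USF1) signal fitted bidirectionally vs DMSO.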

[10] = ATG_M_61_CIS: Attagene CIS-FACTORIAL HepG2 Assay for M61 Transcription Factor (Internal Marker) (AID 2282937); details: HepG2 Attagene CIS-FACTORIAL M61 internal marker reporter; actives raise or lower the signal
Procedure, shortened: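 Readout: fluorescent reporter mRNA fragments resolved by capillary electrophoresis after RT-PCR. Transiently transfected human HepG2 cells carried MRTU constructs reporting endogenous TF activity; 24 h chemical exposure; gain or loss of signal fitted relative to DMSO.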

[11] = ATG_EGR_CIS: Attagene CIS-FACTORIAL HepG2 Assay for human Early Growth Response 1 (EGR1) (AID 2282938); details: HepG2 Attagene CIS-FACTORIAL EGR reporter mRNA; actives raise or lower the signal
Procedure, shortened: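 Read-out: fluorescent reporter-mRNA fragments resolved by capillary electrophoresis after RT-PCR, 24 h post-dose in transiently transfected HepG2. Endogenous transcription-factor activity reported via cis-element-regulated reporter units; gain or loss fitted relative to DMSO.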

[12] = ATG_M_19_CIS: Attagene CIS-FACTORIAL HepG2 Assay for M19 Transcription Factor (Internal Marker) (AID 2282939); details: HepG2 Attagene CIS-FACTORIAL M19 internal marker reporter; actives raise or lower the signal
Procedure, shortened: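 Readout: fluorescent reporter-transcript fragments by capillary electrophoresis after RT-PCR. Human HepG2 liver cells carried transfected MRTU constructs reporting endogenous transcription-factor activity; exposure 24 h. Gain or loss of signal fitted relative to DMSO.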

[13] = ATG_ERE_CIS: Attagene CIS-FACTORIAL HepG2 Assay for Estrogen Response Element (ERE) (AID 2282940); details: HepG2 ERE cis-reporter, Attagene RNA transcript; actives raise or lower the signal
Procedure, shortened: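 Readout: reporter mRNA induction by RT-PCR, FAM-labelled primer extension, HpaI digestion and capillary electrophoresis, 24 h after dosing transfected HepG2 cells. Endogenous transcription factors act on cis-element-regulated reporters. Gain or loss fitted against DMSO.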

[14] = biological target: Hepatocyte nuclear factor 3-beta (Homo sapiens) (UniProt Q9Y261); assay: ATG_FoxA2_CIS: Attagene CIS-FACTORIAL HepG2 Assay for human Forkhead box A2 (FOXA2) (AID 2282942); details: HepG2 cis-reporter transcription factor activity, 24 h; actives raise or lower the signal
Procedure, shortened: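 Readout: fluorescent reporter transcripts resolved by capillary electrophoresis after RT-PCR. Transiently transfected HepG2, 24 h compound exposure, endogenous TF activity at cis promoter elements. Gain or loss of signal fitted relative to DMSO.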

[15] = ATG_FoxO_CIS: Attagene CIS-FACTORIAL HepG2 Assay for human Forkhead box O (FoxO) (AID 2282943); details: HepG2 Attagene cis-reporter, FoxO element, mRNA; actives raise or lower the signal
Procedure, shortened: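 HepG2 cells transiently transfected with cis-element-driven reporter units report endogenous FoxO activity. After 24 h chemical exposure, reporter mRNA quantified by RT-PCR, fluorescent labeling, HpaI digestion and capillary electrophoresis; bidirectional fit versus DMSO.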

[16] = ATG_GATA_CIS: Attagene CIS-FACTORIAL HepG2 Assay for human GATA Binding Protein (AID 2282944); details: HepG2 GATA cis-element reporter, Attagene multiplex mRNA; actives raise or lower the signal
Procedure, shortened: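 Read-out: fluorescent reporter mRNA fragments resolved by capillary electrophoresis after RT-PCR. Human liver HepG2 cells carried transiently transfected cis-regulated reporter constructs; chemicals incubated 24 h; gain or loss of signal fitted relative to DMSO.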

[17] = ATG_GLI_CIS: Attagene CIS-FACTORIAL HepG2 Assay for human Zinc Finger Protein GLI1 (AID 2282945); details: HepG2, Attagene cis-factorial reporter mRNA, GLI element; actives raise or lower the signal
Procedure, shortened: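 Transiently transfected HepG2 cells report endogenous transcription factor activity via cis-element-driven reporter units. After 24 h compound exposure, reporter mRNA was measured by RT-PCR with capillary electrophoresis; bidirectional fitting against DMSO baseline.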

[18] = ATG_Ets_CIS: Attagene CIS-FACTORIAL HepG2 Assay for human Erythroblast Transformation Specific (ETS) (AID 2282941); details: HepG2 ETS cis-reporter transcription, actives raise or lower the signal
Procedure, shortened: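 Human HepG2 hepatoma cells were transiently transfected with promoter-driven reporter constructs and treated for 24 hours. Reporter transcripts were quantified by RT-PCR with fluorescent primer extension; bidirectional curve fitting used DMSO as reference.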

[19] = biological target: Bile acid receptor (Homo sapiens) (UniProt Q96RI1); assay: ATG_IR1_CIS: Attagene CIS-FACTORIAL HepG2 Assay for human Nuclear Receptor Subfamily 1 Group H Member 4 (NR1H4), IR1 submotif (AID 2282946); details: IR1 reporter transcription, actives raise or lower the signal
Procedure, shortened: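 HepG2 cells transiently transfected with multiple cis-promoter-driven reporter units to measure endogenous transcription factor activity; 24 h exposure. Reporter mRNA read by RT-PCR, FAM labelling, HpaI digestion and capillary electrophoresis. Bidirectional fit versus DMSO.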

Measured: AC50

Chain of CCAAT/enhancer-binding protein beta (Homo sapiens) (P17676 whole entry, looked up): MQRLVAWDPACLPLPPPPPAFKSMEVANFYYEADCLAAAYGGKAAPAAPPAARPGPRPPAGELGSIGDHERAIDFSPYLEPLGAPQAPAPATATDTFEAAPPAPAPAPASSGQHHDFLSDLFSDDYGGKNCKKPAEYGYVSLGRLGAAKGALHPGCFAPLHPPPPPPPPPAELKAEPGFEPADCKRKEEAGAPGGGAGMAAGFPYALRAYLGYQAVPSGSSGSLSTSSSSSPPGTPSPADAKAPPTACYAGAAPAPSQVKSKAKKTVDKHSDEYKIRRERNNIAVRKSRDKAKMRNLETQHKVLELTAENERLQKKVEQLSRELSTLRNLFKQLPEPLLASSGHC
Chain of Bile acid receptor (Homo sapiens) (Q96RI1 whole entry, looked up): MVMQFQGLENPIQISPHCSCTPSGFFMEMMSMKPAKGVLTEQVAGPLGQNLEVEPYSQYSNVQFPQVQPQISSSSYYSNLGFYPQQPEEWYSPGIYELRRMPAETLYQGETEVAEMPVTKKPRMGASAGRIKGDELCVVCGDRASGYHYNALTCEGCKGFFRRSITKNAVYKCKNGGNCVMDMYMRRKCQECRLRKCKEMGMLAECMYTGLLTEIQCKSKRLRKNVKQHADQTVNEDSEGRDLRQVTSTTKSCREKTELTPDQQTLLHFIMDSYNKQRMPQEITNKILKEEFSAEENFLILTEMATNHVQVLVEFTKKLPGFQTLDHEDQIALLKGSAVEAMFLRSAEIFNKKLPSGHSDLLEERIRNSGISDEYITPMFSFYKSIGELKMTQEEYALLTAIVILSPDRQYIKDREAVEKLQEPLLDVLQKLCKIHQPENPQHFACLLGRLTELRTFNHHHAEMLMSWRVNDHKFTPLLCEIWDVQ
Chain of Aryl hydrocarbon receptor (Homo sapiens) (P35869 whole entry, looked up): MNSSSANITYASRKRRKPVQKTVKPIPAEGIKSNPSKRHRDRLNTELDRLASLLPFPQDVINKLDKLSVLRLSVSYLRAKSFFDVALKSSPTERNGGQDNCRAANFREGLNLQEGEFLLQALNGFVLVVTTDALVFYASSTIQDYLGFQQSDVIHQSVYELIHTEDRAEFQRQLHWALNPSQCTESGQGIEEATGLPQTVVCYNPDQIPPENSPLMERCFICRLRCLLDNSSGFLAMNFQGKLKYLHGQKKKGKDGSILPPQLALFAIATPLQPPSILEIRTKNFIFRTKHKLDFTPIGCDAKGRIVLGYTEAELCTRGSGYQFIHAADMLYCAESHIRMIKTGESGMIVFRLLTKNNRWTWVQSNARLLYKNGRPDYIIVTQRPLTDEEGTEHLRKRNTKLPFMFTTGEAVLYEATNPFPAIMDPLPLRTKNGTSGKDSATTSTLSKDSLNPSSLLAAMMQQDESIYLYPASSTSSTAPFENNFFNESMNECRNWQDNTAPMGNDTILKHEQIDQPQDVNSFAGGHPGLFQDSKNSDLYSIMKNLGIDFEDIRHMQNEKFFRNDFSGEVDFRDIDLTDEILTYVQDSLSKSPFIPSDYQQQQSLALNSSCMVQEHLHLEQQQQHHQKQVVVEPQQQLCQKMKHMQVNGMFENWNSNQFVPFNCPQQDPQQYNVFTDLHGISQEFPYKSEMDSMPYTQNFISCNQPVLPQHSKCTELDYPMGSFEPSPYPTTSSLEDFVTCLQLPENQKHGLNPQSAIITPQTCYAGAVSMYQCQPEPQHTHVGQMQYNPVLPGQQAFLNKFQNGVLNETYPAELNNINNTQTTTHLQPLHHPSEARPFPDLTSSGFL
Chain of Transcription factor E2F1 (Homo sapiens) (Q01094 whole entry, looked up): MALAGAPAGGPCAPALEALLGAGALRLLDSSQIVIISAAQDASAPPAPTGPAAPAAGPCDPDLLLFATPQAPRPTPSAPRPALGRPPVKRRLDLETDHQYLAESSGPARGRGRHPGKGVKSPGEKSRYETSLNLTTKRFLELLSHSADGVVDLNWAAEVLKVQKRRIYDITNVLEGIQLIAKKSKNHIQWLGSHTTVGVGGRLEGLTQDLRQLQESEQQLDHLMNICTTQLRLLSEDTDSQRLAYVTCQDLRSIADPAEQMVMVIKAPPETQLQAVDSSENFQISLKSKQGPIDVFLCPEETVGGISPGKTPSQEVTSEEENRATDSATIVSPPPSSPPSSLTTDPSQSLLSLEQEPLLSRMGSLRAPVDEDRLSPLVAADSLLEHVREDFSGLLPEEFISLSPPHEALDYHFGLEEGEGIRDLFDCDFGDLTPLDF
Chain of Hepatocyte nuclear factor 3-beta (Homo sapiens) (Q9Y261 whole entry, looked up): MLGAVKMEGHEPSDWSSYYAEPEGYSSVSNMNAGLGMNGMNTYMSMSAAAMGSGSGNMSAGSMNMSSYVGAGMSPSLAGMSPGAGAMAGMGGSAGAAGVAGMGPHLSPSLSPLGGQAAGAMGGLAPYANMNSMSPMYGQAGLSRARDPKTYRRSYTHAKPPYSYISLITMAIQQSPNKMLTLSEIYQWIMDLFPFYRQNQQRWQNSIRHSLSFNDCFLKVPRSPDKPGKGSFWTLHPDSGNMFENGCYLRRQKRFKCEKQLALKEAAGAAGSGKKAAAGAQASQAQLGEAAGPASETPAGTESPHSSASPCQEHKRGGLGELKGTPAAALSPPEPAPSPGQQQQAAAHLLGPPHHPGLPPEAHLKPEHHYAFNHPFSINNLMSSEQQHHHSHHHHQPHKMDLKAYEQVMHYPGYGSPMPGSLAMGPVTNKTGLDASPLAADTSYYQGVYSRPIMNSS

COP(=S)(OC)Oc1c(Cl)cc(C)cc1Cl
active: [13] 9.77 µM
not listed: [18] | [19]
inactive: all other assays above

O=C/C=C/c1ccccc1
active: [13] 35 µM
not listed: [16] | [19]
inactive: all other assays above

OCc1ccco1
not listed: [14] | [16]
inactive: all other assays above

CC(=O)c1cc(C(C)(C)C)cc2c1CCC2(C)C
active: [1] 159 µM | [2] 62.5 µM | [3] 26.1 µM | [5] 70.4 µM | [6] 161 µM | [8] 171 µM | [11] 37.9 µM | [14] 147 µM | [17] 143 µM
not listed: [19]
inactive: all other assays above

CCOP(=S)(OCC)Oc1nc(Cl)c(Cl)cc1Cl
active: [2] 26.1 µM | [3] 27.4 µM | [4] 2.35 µM | [5] 46.2 µM | [7] 65.5 µM | [8] 48.6 µM | [13] 27.5 µM | [17] 71.9 µM | [19] 26.4 µM
inactive: all other assays above

O=C(O)Cc1ccccc1
inactive: all assays above

CC1(C)Cc2cccc(O)c2O1
not listed: [14] | [19]
inactive: all other assays above
